According to PubChem BioAssay (NCATS):
Several values for one entry are separate records, joined by “and”; a condition that tells them apart may be missing. Equal entries are not always repeated. Results filed as inconclusive are left out. Activity calls are given as the source filed them. Calls come from the whole dose curve.

Test: Primary qHTS to identify inhibitors of SARS-CoV-2 cell entry (AID 1645846); note: nearly all actives have a fitted effect of over 45% in size
Settings: SARS-CoV-2 pseudovirus cell entry assay, luminescence; activity change, negative = inhibition: at 57.1 µM (top of the series) unless noted; series mostly up to 57.1 µM
Outline: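 Using luciferase-reporting pseudoviruses carrying Wuhan-Hu-1 spike, the screen tracks entry into stably ACE2-expressing cells over 48 hr. Activity is expressed relative to spike particles versus particles lacking any fusion protein.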

Row | SMILES | activity change, negative = inhibition | outcome
1 | CC(C)C1CCC(C(=O)N[C@H](Cc2ccccc2)C(=O)O)CC1 (stereo partly drawn) | 2.32% and -12.7% | –
2 | CN(C)c1cc(NC(=O)CNC(C)(C)C)c(O)c2c1C[C@@H]1C[C@H]3[C@H](N(C)C)C(=O)C(C(N)=O)=C(O)[C@@]3(O)C(=O)C1=C2O | -25.4% | –
3 | CCCNC(=O)NS(=O)(=O)c1ccc(Cl)cc1 | – | inactive
4 | O=c1n(CCCN2CCN(c3cccc(Cl)c3)CC2)nc2ccccn12 | -23.8% | –
5 | COCCCC/C(=N\OCCN)c1ccc(C(F)(F)F)cc1 | 2.14% | –
6 | CCC[C@H](N[C@@H](C)C(=O)N1[C@H](C(=O)O)C[C@@H]2CCCC[C@@H]21)C(=O)OCC | – | inactive
7 | COC(=O)C(c1ccccc1Cl)N1CCc2sccc2C1 (stereo not drawn) | – | inactive
8 | CCC(C)n1ncn(-c2ccc(N3CCN(c4ccc(OC[C@H]5CO[C@](Cn6cncn6)(c6ccc(Cl)cc6Cl)O5)cc4)CC3)cc2)c1=O (stereo partly drawn) | -4.73% [at 27.1 µM] | –
